The values that follow come from PubChem BioAssay AID588726 (The Scripps Research Institute Molecular Screening Center, 2011).

SMILES strings stand for the structures. Hit rate of the full screen: of about 360,000 compounds, about 8,200 (2.3%) were called active. Shown is part of a subset that was picked to be rich in actives. Unmarked numbers belong to inactive results. Cut-off read from the data, not from the text of the source: active = inhibition above about 27%; inactive = the rest.

Sequence of Fructose-bisphosphate aldolase (Mycobacterium tuberculosis (strain ATCC 25618 / H37Rv)) (P9WQA3 whole entry, looked up): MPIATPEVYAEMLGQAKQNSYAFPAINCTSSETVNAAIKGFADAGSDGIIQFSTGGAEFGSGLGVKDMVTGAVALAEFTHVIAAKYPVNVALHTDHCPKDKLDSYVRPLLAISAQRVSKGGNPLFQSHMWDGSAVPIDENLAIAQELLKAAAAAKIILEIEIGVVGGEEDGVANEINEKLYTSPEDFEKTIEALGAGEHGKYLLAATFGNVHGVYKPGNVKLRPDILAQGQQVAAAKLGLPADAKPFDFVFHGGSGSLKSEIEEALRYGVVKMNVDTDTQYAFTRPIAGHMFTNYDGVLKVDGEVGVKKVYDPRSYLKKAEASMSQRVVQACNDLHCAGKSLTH

The assay addresses Fructose-bisphosphate aldolase (Mycobacterium tuberculosis (strain ATCC 25618 / H37Rv)) (UniProt P9WQA3). Description: M. tuberculosis aldolase activity blockers – biochemical, fluorescence, strain H37Rv, primary screen (AID 588726).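 Note: 0% = vehicle and 100% = reference inhibitor.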 Particulars: purified M. tuberculosis FBA, fluorescence read-out, at 1 µM, active compounds read high.
`O=C1COc2ccc(NC(=O)N3CCN(c4ccc(F)cc4)CC3)cc2N1`: the inhibition was 1.24%.

Take `CCOc1ccc2c(=O)c(-c3ccc4c(c3)OCCCO4)c(C)oc2c1`: the inhibition is -0.24%.

As for `N#Cc1cccc(NC(=O)CCC2CCCC2)c1`, the inhibition is -3.71%.

Consider `FC(F)Oc1ccccc1C1CC(c2ccc(Br)s2)Nc2ncnn21` (centres undefined), for which the inhibition is 1.95%.

Regarding `CCn1c(SC)nc(O)c(C(c2ccc(OC)c(O)c2)c2c(O)nc(SC)n(CC)c2=O)c1=O`, the inhibition was 0.76%.

Turning to `CCOC(=O)Cc1c(C)nc2c(C#N)c(C)nn2c1C`, the inhibition is 46.4% (active).

`CCOC(=O)c1ccc(CS(=O)c2ccc(Cl)cc2)o1` (centres undefined): the inhibition was -0.81%.

Take `COc1cccc(NC(=O)CSc2nnc(C3CCCCC3)n2N)c1`: the inhibition is -1.25%.

Take `COc1ccc(C)cc1S(=O)(=O)NCCc1ccccc1`: the inhibition was -6.6%.

Turning to `Fc1ccc(-c2nnc(CSc3nnc(-c4ccc5c(c4)OCO5)o3)o2)cc1`, the inhibition is -2.07%.

For `CCCCn1c(O)c(N=NC(=O)Cn2c(C(F)(F)F)nc3ccccc32)c2ccccc21`, the inhibition is 3.68%.

With `CC(C)CN1CCNC(=O)C1CC(=O)N(C)CC1CCOCC1` (centres undefined), the inhibition is 91.2% (active).

`CC(C)Cc1nnc(N)s1`: the inhibition was 0.9%.

For the compound `CC(C)(C)NC(=O)c1cc(NC(=O)c2ccco2)cc(NC(=O)c2ccco2)c1`, the inhibition was 1.27%.

For `Cc1ccc(C2CC(c3cccc(NS(C)(=O)=O)c3)=NN2S(C)(=O)=O)cc1` (centres undefined), the inhibition was -2.56%.

Consider `Cc1ccc(Cc2c(-c3ccco3)nc3ccc(Cl)cn23)cc1`, for which the inhibition is 6.29%.

For `CCOc1ccc(C2C(C#N)=C(N)N(N(C)C)C3=C2C(=O)CCC3)cc1` (centres undefined), the inhibition is -0.23%.

Consider `CC(C)CN(C(=O)c1ccc2c(c1)OCO2)C1CCS(=O)(=O)C1` (centres undefined), for which the inhibition is -0.95%.

For the compound `NC(=S)NN=Cc1ccc(OC(=O)COc2cc(Cl)c(Cl)cc2Cl)cn1`, the inhibition is 4.26%.

Regarding `Cc1ccc(-c2nc3ccccc3c(=O)n2-c2ccc(Br)cn2)cc1`, the inhibition is 27.5% (active).

Take `S=c1[nH]cc(-c2ccc(Cl)cc2)n1-c1ccccc1`: the inhibition was -0.17%.

For the compound `C[C@H]1CN([C@@H](C)CO)C(=O)c2cc(-c3cccc(F)c3)cnc2O[C@@H]1CN(C)S(C)(=O)=O`, the inhibition was 2.59%.

In the case of `COc1ccc2c(c1)NP(=S)(c1ccccc1)N2` (centres undefined), the inhibition is 18.1%.

In the case of `CCN(CC)CCNCc1ccc(OCc2ccc(Cl)nc2)c(OC)c1`, the inhibition was -0.85%.

The inhibition is the drop in the measured response relative to a control, in per cent.
